# Records with an inconclusive call do not appear. Activity calls are given as the source filed them. Unless noted, calls follow the shape of the dose curve; as a rule, active = well fitted curve in the direction sought with a large enough effect; inconclusive = small, poorly fitted or top-dose-only effect, or another doubt; inactive = no such curve, though single readings can be large; an effect the other way counts as inactive or inconclusive.
# Tests used:
# [1] = Quantitative High-Throughput drug screen in 47 multiple myeloma cell lines against the NCATS MIPE library collection: VP6_DJ cell viability assay (AID 1919867); also: nearly all actives have a fitted effect of over 40% in size; also: potency is read from the fitted curve at half-maximal effect
# Outline: (§1)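 ATP-based luminescence (CellTiter-Glo, 5 min RT incubation) quantified surviving cells following two days' treatment with MIPE 4.0 agents at 37 °C, 5% CO2.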
# [2] = Quantitative High-Throughput drug screen in 47 multiple myeloma cell lines against the NCATS MIPE library collection: UTMC2_PLB cell viability assay (AID 1919868); conditions: CellTiter-Glo ATP luminescence, 48 h; viability (% of DMSO control): at 45.8 µM (top of the series) unless noted; also: nearly all actives have a fitted effect of over 55% in size; also: potency is read from the fitted curve at half-maximal effect
# Outline: as §1
# [3] = Quantitative High-Throughput drug screen in 47 multiple myeloma cell lines against the NCATS MIPE library collection: PE2_PLB cell viability assay (AID 1919869); also: nearly all actives have a fitted effect of over 35% in size; also: potency is read from the fitted curve at half-maximal effect
# Outline: as §1
# [4] = Quantitative High-Throughput drug screen in 47 multiple myeloma cell lines against the NCATS MIPE library collection: PCM6_Riken cell viability assay (AID 1919870); also: nearly all actives have a fitted effect of over 30% in size; also: potency is read from the fitted curve at half-maximal effect
# Outline: as §1
# [5] = Quantitative High-Throughput drug screen in 47 multiple myeloma cell lines against the NCATS MIPE library collection: KMS11_JCRBsus cell viability assay (AID 1919873); also: nearly all actives have a fitted effect of over 50% in size; also: potency is read from the fitted curve at half-maximal effect
# Outline: as §1
# [6] = Quantitative High-Throughput drug screen in 47 multiple myeloma cell lines against the NCATS MIPE library collection: KMS28BM_JCRB cell viability assay (AID 1919874); also: nearly all actives have a fitted effect of over 35% in size; also: potency is read from the fitted curve at half-maximal effect
# Outline: as §1
# [7] = qHTS drug screen for cell cycle checkpoint inhibitors in PARPi-resistant BRCA-mutant ovarian cancer cell lines. (AID 1963452; calls by dose curve; also: potency is read from the fitted curve at half-maximal effect); conditions: PEO1/OlaR viability, CellTiter-Glo luminescence, 96 h; for Z-AUC: stronger effect = lower value
# Outline: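 PEO1, PEO4 and PEO1/OlaR ovarian cancer cells, 600 per well, exposed 96 h at 37C to a dilution series. Viability read by CellTiter-Glo luminescence, normalized to DMSO and empty wells; activity summarized as Z-AUC.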
# [8] = qHTS for identification of novel therapeutic agents for treatment of microphthalmiaassociated transcription factor (MiT) renal cell carcinoma (RCC) (AID 1963991; calls by dose curve; also: potency is read from the fitted curve at half-maximal effect;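 as to z-score: curves scaled with 100% = DMSO viability and 0% = empty wells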); conditions: CellTiter-Glo, 48 h; for Potency: active = Z-AUC below -0.8 in all three lines; for z-score: stronger effect = lower value
# Outline: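 UOK109/UOK124/UOK145 (TFE3 fusions, three partners); 500 cells/well; MIPE v4.0, 1912 cpds, 11 conc.; 48 h, 37 C; CellTiter-Glo, 15 min RT; lum. Norm.: DMSO 100%, empty 0%.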
# [9] = Quantitative High-Throughput drug screen in 47 multiple myeloma cell lines against the NCATS MIPE library collection: OPM2_DSMZ cell viability assay (AID 1919872); also: nearly all actives have a fitted effect of over 30% in size; also: potency is read from the fitted curve at half-maximal effect
# Outline: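 CellTiter-Glo ATP luminescence gave viability after 48 h compound treatment at 37C of 500 multiple myeloma cells per well. Normalisation used DMSO-only wells as 100% and media-only wells as 0% viability; primary qHTS of approved and investigational drugs.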
# [10] = Quantitative High-Throughput drug screen in 47 multiple myeloma cell lines against the NCATS MIPE library collection: RPMI8226_ATCC cell viability assay (AID 1919871); also: nearly all actives have a fitted effect of over 30% in size; also: potency is read from the fitted curve at half-maximal effect
# Outline: as §1
# [11] = qHTS profiling for inhibitors of Plasmodium falciparum proliferation (AID 504749);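 also: 0% = DMSO vehicle and full inhibition = artemisinin control; nearly all actives have a fitted effect of over 60% in size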; conditions: P. falciparum in erythrocytes, SYBR Green DNA, 72 h; at 12.8 µM (top of the series); parasite line A
# Outline: (§2)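 In a 72 h erythrocytic culture (37 C, humidified, 5% CO2) at 2.5% hematocrit and 0.3% starting parasitemia, compounds were tested; SYBR Green I in detergent lysis buffer stained parasite DNA overnight.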
# 3D7 = assay: as above; conditions: P. falciparum in erythrocytes, SYBR Green DNA, 72 h; series mostly up to 28.7 µM
# Outline: as §2
# 7G8 = assay: as above; conditions: P. falciparum in erythrocytes, SYBR Green DNA, 72 h; series mostly up to 28.7 µM
# Outline: as §2
# AA1029 = assay: as above; conditions: P. falciparum in erythrocytes, SYBR Green DNA, 72 h; series mostly up to 28.7 µM
# Outline: as §2
# AS120 = assay: as above; conditions: P. falciparum in erythrocytes, SYBR Green DNA, 72 h; series mostly up to 28.7 µM
# Outline: as §2
# ATS189 = assay: as above; conditions: P. falciparum in erythrocytes, SYBR Green DNA, 72 h; series mostly up to 28.7 µM
# Outline: as §2
# ATS95 = assay: as above; conditions: P. falciparum in erythrocytes, SYBR Green DNA, 72 h; series mostly up to 28.7 µM
# Outline: as §2
# C2A = assay: as above; conditions: P. falciparum in erythrocytes, SYBR Green DNA, 72 h; series mostly up to 28.7 µM
# Outline: as §2
# CP185 = assay: as above; conditions: P. falciparum in erythrocytes, SYBR Green DNA, 72 h; series mostly up to 28.7 µM
# Outline: as §2
# CP191 = assay: as above; conditions: P. falciparum in erythrocytes, SYBR Green DNA, 72 h; series mostly up to 28.7 µM
# Outline: as §2
# [12] = measured here: PEO1 parental Z-AUC
# [13] = TFE3-RCC UOK109 viability, measured here: UOK109 Z-AUC
# [14] = TFE3-RCC viability, measured here: UOK124 Z-AUC
# [15] = TFE3-RCC viability, measured here: UOK145 Z-AUC
smiles,measurement,setting,value
NC(=O)Nc1cc(-c2cccc(F)c2)sc1C(=O)N[C@H]1CCCNC1,Potency,[1],0.166 µM (active)
same,Potency,[2],0.105 µM (active)
same,Potency,[3],0.469 µM (active)
same,Potency,[4],4.69 µM (active)
same,Potency,[5],0.526 µM (active)
same,Potency,[6],1.87 µM (active)
same,Potency,[7],0.11 µM (active)
same,Z-AUC,[7]; [12],-1.9
same,Z-AUC,[7]; measured here: PEO4 Z-AUC,-1.5
same,Potency,[8]; TFE3-RCC UOK109 viability,0.935 µM (active)
same,z-score,[8]; [13],-1.42
same,z-score,[8]; [14],-1.69
same,z-score,[8]; [15],-1.85
C=CC(=O)Nc1cc2c(Nc3ccc(F)c(Cl)c3)ncnc2cc1OCCCN1CCOCC1,Potency,[1],1.18 µM (active)
same,Potency,[2],4.69 µM (active)
same,Potency,[3],1.87 µM (active)
same,Potency,[4],1.48 µM (active)
same,Potency,[9],20.9 µM (active)
same,Potency,[6],5.26 µM (active)
CN(C)CC(C)(C)CNc1nn2c(-c3ccccc3)nnc2cc1C1CCC1,Potency,[1],10.5 µM (active)
same,Potency,[2],1.05 µM (active)
same,Potency,[3],11.8 µM (active)
same,Potency,[10],inactive
same,Potency,[9],inactive
same,Potency,[5],inactive
same,Z-AUC,[7],0.384 (inactive)
same,Z-AUC,[7]; [12],0.768
same,Z-AUC,[7]; measured here: PEO4 Z-AUC,0.988
CCN(CC)CCCCNc1ncc2cc(-c3cc(OC)cc(OC)c3)c(NC(=O)NC(C)(C)C)nc2n1,Potency,[1],10.5 µM (active)
same,Potency,[2],16.6 µM (active)
same,Potency,[3],20.9 µM (active)
same,Potency,[4],5.26 µM (active)
same,Potency,[5],23.5 µM (active)
same,Z-AUC,[7],-1.19 (inactive)
same,Z-AUC,[7]; [12],1.07
same,Z-AUC,[7]; measured here: PEO4 Z-AUC,0.00955
CNC(=O)c1cc(Oc2ccc(NC(=O)Nc3cc(C(C)(C)C)nn3-c3ccc4ncccc4c3)c(F)c2)ccn1,Potency,[1],4.69 µM (active)
same,Potency,[2],4.18 µM (active)
same,Potency,[3],5.26 µM (active)
same,Potency,[4],2.64 µM (active)
same,Potency,[9],18.7 µM (active)
same,Potency,[6],9.35 µM (active)
same,Z-AUC,[7],0.924 (inactive)
same,Z-AUC,[7]; [12],1.09
same,Z-AUC,[7]; measured here: PEO4 Z-AUC,1.19
Nc1ccc(S(=O)(=O)Nc2ncccn2)cc1,Potency,[1],inactive
same,Potency,[2],inactive
same,Potency,[3],inactive
same,Potency,[4],inactive
same,Potency,[9],inactive
same,Potency,[6],inactive
same,z-score,[8]; [13],-0.287
same,z-score,[8]; [14],0.624
same,z-score,[8]; [15],-0.336
same,"activity, negative = inhibition",[11],8.9% (inactive)
same,Potency,3D7,inactive
same,Potency,7G8,inactive
same,Potency,AA1029,inactive
same,Potency,AS120,inactive
same,Potency,ATS189,inactive
same,Potency,ATS95,inactive
same,Potency,C2A,inactive
same,Potency,CP185,inactive
same,Potency,CP191,inactive
Cc1ccc2nc(NC(=O)CSc3nc4c(c(=O)n3-c3ccccc3)SCC4)sc2c1,Potency,[1],9.35 µM (active)
same,Potency,[2],inactive
same,Potency,[3],9.35 µM (active)
same,Potency,[9],20.9 µM (active)
same,Potency,[5],8.33 µM (active)
same,Potency,[6],9.35 µM (active)
same,Z-AUC,[7],1.55 (inactive)
same,Z-AUC,[7]; [12],1.46
same,Z-AUC,[7]; measured here: PEO4 Z-AUC,1.44
C[C@@H]1CN(CC(=O)Nc2ccc3c(c2)Cc2cccc(-c4cc(=O)cc(N5CCOCC5)o4)c2S3)C[C@H](C)O1,Potency,[1],16.6 µM (active)
same,Potency,[2],6.62 µM (active)
same,Potency,[3],13.2 µM (active)
same,Potency,[4],9.35 µM (active)
same,Potency,[5],16.6 µM (active)
same,Z-AUC,[7],0.729 (inactive)
same,Z-AUC,[7]; [12],0.761
same,Z-AUC,[7]; measured here: PEO4 Z-AUC,0.901
Cc1ccc(C(N)=O)cc1Nc1nccc(-c2cn(C(C)C)c3cnccc23)n1,Potency,[1],2.35 µM (active)
same,Potency,[3],3.72 µM (active)
same,Potency,[4],2.09 µM (active)
same,Potency,[10],16.6 µM (active)
same,Potency,[9],14.8 µM (active)
same,Potency,[5],4.69 µM (active)
same,Potency,[6],5.9 µM (active)
same,Z-AUC,[7],-1.23 (inactive)
same,Z-AUC,[7]; [12],-1.45
same,Z-AUC,[7]; measured here: PEO4 Z-AUC,-1.25
Nc1ccc(C(=O)c2cc3c(ccc4ccccc43)[nH]2)cc1,Potency,[1],3.72 µM (active)
same,Potency,[2],9.35 µM (active)
same,Potency,[3],2.96 µM (active)
same,Potency,[9],6.62 µM (active)
same,Potency,[5],0.743 µM (active)
same,Potency,[6],0.935 µM (active)
same,Z-AUC,[7],-0.0185 (inactive)
same,Z-AUC,[7]; [12],-0.727
same,Z-AUC,[7]; measured here: PEO4 Z-AUC,-0.792
CC[C@@H]1C(=O)N(C)c2cnc(Nc3ccc(C(=O)NC4CCN(C)CC4)cc3OC)nc2N1C1CCCC1,Potency,[1],2.96 µM (active)
same,Potency,[2],inactive
same,Potency,[4],7.43 µM (active)
same,Potency,[10],7.43 µM (active)
same,Potency,[9],0.059 µM (active)
same,Potency,[5],0.0209 µM (active)
same,Potency,[6],0.0118 µM (active)
same,Potency,[8]; TFE3-RCC UOK109 viability,4.18 µM (active)
same,z-score,[8]; [13],-0.898
same,z-score,[8]; [14],-2.05
same,z-score,[8]; [15],-1.29
NC(=O)c1cccc2cn(-c3ccc([C@@H]4CCCNC4)cc3)nc12,Potency,[1],18.7 µM (active)
same,Potency,[2],inactive
same,Potency,[4],inactive
same,Potency,[10],inactive
same,Potency,[5],inactive
same,Potency,[6],inactive
same,Z-AUC,[7],0.523 (inactive)
same,Z-AUC,[7]; [12],-0.0942
same,Z-AUC,[7]; measured here: PEO4 Z-AUC,0.435
CC(=O)Nc1sc2c(c1-c1nc3ccccc3s1)CNC2,Potency,[1],11.8 µM (active)
same,Potency,[3],20.9 µM (active)
same,Potency,[4],14.8 µM (active)
same,Potency,[10],14.8 µM (active)
same,Potency,[5],13.2 µM (active)
same,Potency,[6],14.8 µM (active)
CC(=O)Nc1nc(C)c(-c2ccc(Cl)c(S(=O)(=O)NCCO)c2)s1,Potency,[1],2.64 µM (active)
same,Potency,[3],4.69 µM (active)
same,Potency,[4],4.69 µM (active)
same,Potency,[10],16.6 µM (active)
same,Potency,[9],14.8 µM (active)
same,Potency,[5],5.26 µM (active)
same,Potency,[6],18.7 µM (active)
same,Z-AUC,[7],-1.67 (inactive)
same,Z-AUC,[7]; [12],-0.921
same,Z-AUC,[7]; measured here: PEO4 Z-AUC,-1.08
CN(C)c1nc(Cc2ccc(NC(=O)c3ccc4ccccc4c3)cc2)nc(Cl)c1CC(=O)O,Potency,[1],inactive
same,Potency,[3],inactive
same,Potency,[4],inactive
same,Potency,[10],inactive
same,Potency,[9],inactive
same,Potency,[6],inactive
same,z-score,[8]; [13],0.743
same,z-score,[8]; [14],0.693
same,z-score,[8]; [15],0.756

# Reference: PubChem BioAssay (NCATS)
